Compound activity: PubChem, The Scripps Research Institute Molecular Screening Center
Only some compounds are listed: those with a hit (about 1.8% of all), similar ones and a draw of the others.
LYPLA1 inh = blocks human lysophospholipase 1, a PME1 counter-screen; recombinant LYPLA1, FP-Rh probe fluorescence polarization; inhibition, % at 5.9 µM; actives 0.16% (n = 320,000); AID 2174;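 active = inhibition above the mean of all tested compounds plus 3 SD, set per campaign, cut at about 14% in these data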;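 note: inhibitors block serine hydrolase probe labeling of LYPLA1 so polarization falls; 0% = enzyme with DMSO and 100% = wells lacking LYPLA1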
Target sequence (O75608 whole entry, looked up): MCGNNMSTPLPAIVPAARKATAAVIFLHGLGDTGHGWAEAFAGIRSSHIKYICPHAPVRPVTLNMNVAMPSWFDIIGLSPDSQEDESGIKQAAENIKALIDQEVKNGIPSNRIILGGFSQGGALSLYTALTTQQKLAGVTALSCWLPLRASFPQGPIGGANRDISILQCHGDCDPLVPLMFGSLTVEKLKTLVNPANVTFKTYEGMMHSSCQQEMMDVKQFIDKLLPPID
PME-1 inh = blocks human protein phosphatase methylesterase 1; Q9Y570; recombinant PME-1, FP-Rh probe fluorescence polarization; inhibition, % at 5.9 µM; actives 0.53% (n = 320,000); AID 2130;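 active = inhibition above the campaign mean of all compounds plus 3 SD, cut at about 26% in these data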;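 note: competitive labeling of PME-1 active site by serine hydrolase directed probe; 0% = PME-1 with DMSO and 100% = wells lacking PME-1 enzyme; inhibitors block probe labeling so polarization falls and inhibition rises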
LYPLA2 counter = counter-screen for PME1 inhibitors: inhibitors of human LYPLA2 | O95372 | recombinant LYPLA2, FP-Rh probe fluorescence polarization | inhibition, % at 5.9 µM | actives 0.38% (n = 320,000) | AID 2177;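 active = inhibition above the screen-wide mean plus 3 SD, limit set per campaign, cut at about 26% in these data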;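 note: 0% = LYPLA2 with DMSO and 100% = wells lacking LYPLA2 enzyme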
Target sequence (O95372 whole entry, looked up): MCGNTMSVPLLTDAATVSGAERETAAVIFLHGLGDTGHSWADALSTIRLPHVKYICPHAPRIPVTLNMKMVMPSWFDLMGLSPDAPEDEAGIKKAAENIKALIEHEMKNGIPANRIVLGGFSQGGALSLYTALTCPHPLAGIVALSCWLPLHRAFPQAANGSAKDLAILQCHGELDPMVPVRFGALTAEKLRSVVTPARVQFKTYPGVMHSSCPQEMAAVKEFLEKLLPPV
GSTO1 counter = GSTO1 inhibition, counter-screen for RBBP9 inhibitors; P78417; recombinant GSTO1, activity-based probe fluorescence polarization; inhibition, % at 5.96 µM; actives 1.1% (n = 300,000);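 active = inhibition above the campaign mean inhibition plus 3 SD, cut at about 35% in these data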;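 note: 0% = GSTO1-1 with DMSO and 100% = wells lacking GSTO1-1 enzyme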
PAD4 inh = inhibitors of human PAD4; recombinant PAD4, RCA probe fluorescence polarization; AID 485272; inhibition, % at 6.36 µM; actives 0.41% (n = 330,000);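 active = percent inhibition above a cutoff equal to the mean of all tested compounds plus 3 SD, cut at about 15% in these data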;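 note: 0% = PAD4 with RCA probe and DMSO and 100% = probe without PAD4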
Fam108B counter = counter-screen for RBBP9 inhibitors: inhibitors of mouse Fam108B; AID 1947; recombinant Fam108B, FP-Rh probe fluorescence polarization; actives 0.33% (n = 300,000); inhibition, % at 9.51 µM;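 active = inhibition above the screen mean inhibition plus 3 SD, computed separately per campaign, cut at about 18% in these data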;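 note: inhibitors lower polarization as less probe binds the enzyme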
GSTO1 inh conf = GSTO1 (human) inhibition, confirmation. shares compounds with GSTO1 counter. recombinant GSTO1, probe fluorescence polarization. inhibition, % at 5.96 µM. actives 54% (n = 2,400). AID 2176;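 active = inhibition above the primary screen's cutoff, its mean inhibition plus 3 SD, cut at about 35% in these data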;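 note: loss of polarization as inhibitors block binding of rhodamine sulfonate ester activity probe; 0% = GSTO1 with DMSO and 100% = wells lacking GSTO1 enzyme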
GSTO1 ABPP inh = blocks recombinant human glutathione S-transferase omega 1 | shares compounds with GSTO1 counter | recombinant GSTO1, gel ABPP SE-Rh probe fluorescence | inhibition, % at 1 µM | actives 30% (n = 130) | AID 463110;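 active = inhibition of the enzyme GSTO1 above about 75%, limit read from the data; inactive = inhibition below that limit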
Starred values were filed as active, the others as inactive; . = no result shown.

SMILES	LYPLA1 inh	PME-1 inh	LYPLA2 counter	GSTO1 counter	PAD4 inh	Fam108B counter	GSTO1 inh conf	others
CCOC(=O)CN(C(=O)CSc1nnc2c(n1)[nH]c1ccc(F)cc12)c1ccccc1	-6	-7	1	-12	-4	2	.
COC1OC(COC(=O)c2ccccc2)C(OC(=O)c2ccccc2)C1OC(=O)c1ccccc1 (stereo not given)	-4	-5	-1	-6	3	-2	.
COc1ccc(NC(=S)Nc2cccc([N+](=O)[O-])c2)cc1	-2	5	6	-3	1	-2	.
O=C(CCl)Nc1cccc2ncccc12	-5	-1	-7	69*	-1	-2	77*
O=S(=O)(c1ccc(Cl)cc1)c1cc(O)ccc1O	-1	-1	6	61*	-1	-4	2
O=C(Oc1ccc(OC(=O)c2ccco2)c(S(=O)(=O)c2ccc(Br)cc2)c1)c1ccco1	-3	-1	-3	49*	3	1	4
Cc1ccc(NC(=O)CN2C(=O)S/C(=C\c3cc(C)n(C)c3C)C2=O)cc1	-11	-11	-18	-1	-8	-9	.
CCCCCCCN(C(=O)CCl)c1cccc(C)c1	0	-4	-3	97*	2	0	96*	GSTO1 ABPP inh=73
COc1ccc(NC(=O)CSCc2cc(=O)n3nc(C4CC4)sc3n2)cc1	-2	1	-5	38*	1	3	18
COC(=O)CCC(=O)OC1(C)C(=O)C2=CN(C3CCCC3)C(c3ccc(OC)cc3)=CC2=C(Br)C1=O (stereo not given)	1	0	-5	50*	-23	8	30
COC(=O)CCC(=O)OC1(C)C(=O)C2=CN(CC3CC3)C(c3ccc(OC)cc3)=CC2=C(Br)C1=O (stereo not given)	0	3	4	51*	-3	7	36*
COc1cc2c(cc1OC)CN(CC(=O)Nc1ccc(S(=O)(=O)N(C)C)cc1)CC2	-4	-2	-1	3	0	-2	.
CC1Cc2cc(S(=O)(=O)N3CCN(c4ccc(Cl)cc4)CC3)ccc2N1C(=O)C1CC1 (stereo not given)	6	3	0	-8	-5	-3	.
O=C1C=CC(=O)C(C2=C3C(=O)N(CCc4ccccc4)CC(=O)N3CCC2)=C1	1	-4	-3	75*	-1	2	7
O=C(NC1CCCC1)C1CCC(CNS(=O)(=O)c2cccs2)CC1 (stereo not given)	-2	2	3	-1	3	-2	.
CC1(OC(=O)C2CCCC2)C(=O)C=C2C=C(c3ccsc3)N(C3CCCCC3)C=C2C1=O (stereo not given)	3	1	8	43*	-5	12	18
COc1cccc(-c2nc(CCl)cs2)c1	1	2	3	83*	-2	6	95*	GSTO1 ABPP inh=63
CN1CCCC(OC(=O)CCCC(=O)OC2CCCN(C)C2)C1 (stereo not given)	3	-1	0	0	-5	-2	.
Cc1ccc(Sc2ccc(NC(=O)CCl)cc2)c(C)c1	-5	8	-2	78*	3	-9	89*
CC(=O)N(NC(=O)c1ccccc1Cl)C1CC(=O)N(c2ccc(C)cc2)C1=O (stereo not given)	4	3	3	8	-3	2	.
COC(=O)CC1C(=O)NCCN1C(=S)Nc1ccccc1Cl (stereo not given)	-2	-4	-2	2	1	0	.
CC(=O)N1c2ccc(S(=O)(=O)N3CCCC(C(=O)N4CCCCC4)C3)cc2CC1C (stereo not given)	3	2	2	2	-4	5	.
O=C(Nc1nc(-c2ccco2)c(-c2ccco2)s1)c1c(F)cccc1Cl	-17	-2	-21	.	-12	.	.
C=CCn1c(N)c(C(=O)NCC2CCCO2)c2nc3ccccc3nc21 (stereo not given)	1	9	7	80*	12	0	5
C=CCOc1ccccc1CN(C(=O)CCl)c1ccc2c(c1)OCO2	-1	0	1	95*	-1	-2	86*	GSTO1 ABPP inh=75*
SMILES	LYPLA1 inh	PME-1 inh	LYPLA2 counter	GSTO1 counter	PAD4 inh	Fam108B counter	GSTO1 inh conf	others
Cc1ccc2c(cnn2C(=O)CCC(=O)N2CCCCC2C)c1 (stereo not given)	2	1	6	-2	-3	4	.
CCN(CC)C(=O)C1=C(C)NC(=S)NC1c1ccc(C)s1 (stereo not given)	1	-1	-4	1	-2	-1	.
O=C(/C=C/c1ccc(S(=O)(=O)N2CCOCC2)cc1)NCCCn1ccnc1	-2	-4	2	-4	0	-1	.
C=CCN1C(=O)NC(c2ccccc2)(C(F)(F)F)S/C1=C(\C#N)c1nnc(N2CCOCC2)n1-c1ccccc1 (stereo not given)	-2	0	2	43*	1	0	58*
N#C/C(=C\c1ccc(OCc2cccc(C(=O)O)c2)cc1)C(=O)NCc1ccco1	3	0	2	-12	-4	-5	.
CC(=O)N=Cc1c(C)c(C#N)c(=O)n(C)c1O	0	3	5	19	-7	3	.
CCN1CCN(C2=C(NS(=O)(=O)c3ccc(Br)cc3)C(=O)c3ccccc3C2=O)CC1	2	9	10	59*	9	5	30
O=C(COC(=O)c1ccc(O)cc1)Nc1cccc(S(=O)(=O)NC2=NCCCCC2)c1	-1	-3	-1	7	-1	-2	.
CC1(C)CC(=O)C2=C(C1)N(C1CCCCC1)C(=O)C2(O)C(F)(F)F (stereo not given)	5	0	3	65*	4	0	6
CC1CCCN(C(=O)c2ccc3c(c2)OCCO3)C1 (stereo not given)	-1	-1	1	.	5	.	.
COc1ccc(C(=O)Nc2ccc(O)c3ccccc23)cc1	2	3	5	49*	-8	3	6
O=[N+]([O-])c1ccc(/C=N/n2cnc3ccccc32)s1	3	19	9	55*	-23	7	31
Cc1c(C(=O)NN2CCCCC2)nn(-c2ccc(Cl)cc2Cl)c1-c1ccc(I)cc1	-6	-8	2	-3	-6	-8	.
Cc1ccc2cc(CN(CC3CCCO3)C(=S)Nc3ccccc3)c(=O)[nH]c2c1 (stereo not given)	-3	6	0	-2	-3	7	.
Cc1ccc(C(=O)c2coc3c2C(=O)C(=O)c2ccccc2-3)cc1	-2	2	-8	20	3	-3	.
COCC(C)OC(=O)c1c(N)n(CC(C)C)c2nc3ccccc3nc12 (stereo not given)	1	-3	3	45*	-18	-1	2
CCCN(C(=O)CCl)C1=CCCCC1	-2	0	-5	38*	-4	-3	58*	GSTO1 ABPP inh=63
